Experimental data as given in publication doi:10.1101/2024.03.05.583629.

Biological target: pT7_6His-AlfaTag-HOXD13 (human, UniProt P35453 263-343)
Experiment: PADIT-seq
Settings: dsDNA, one strand shown

pT7_6His-AlfaTag-HOXD13, sequence (P35453 263-343): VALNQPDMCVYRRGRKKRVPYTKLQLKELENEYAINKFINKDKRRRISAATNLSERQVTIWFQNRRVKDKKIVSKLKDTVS

Sequence | binding signal [log2FC]
CTCGAGGATATCAAGATCTGGCCTCGGCGTTTTACTTGGAACCTCTAGCTAGCCGACTCACTATAGGGATAATCGCCCTGAGCAAAGACC | 1.25 ± 0.0875
CTCGAGGATATCAAGATCTGGCCTCGGCGCGTGGAAGGGAACCTCTAGCTAGCCGACTCACTATAGGGATAATCGCCCTGAGCAAAGACC | -0.832 ± 0.125
CTCGAGGATATCAAGATCTGGCCTCGGCCTTTTAAACGGAACCTCTAGCTAGCCGACTCACTATAGGGATAATCGCCCTGAGCAAAGACC | 2.06 ± 0.0696
CTCGAGGATATCAAGATCTGGCCTCGGCAAGATAAAAGGAACCTCTAGCTAGCCGACTCACTATAGGGATAATCGCCCTGAGCAAAGACC | 0.282 ± 0.0917
CTCGAGGATATCAAGATCTGGCCTCGGCCTTTTATAGGGAACCTCTAGCTAGCCGACTCACTATAGGGATAATCGCCCTGAGCAAAGACC | 3.21 ± 0.0791
CTCGAGGATATCAAGATCTGGCCTCGGCATGATAAAAGGAACCTCTAGCTAGCCGACTCACTATAGGGATAATCGCCCTGAGCAAAGACC | 1.61 ± 0.0749
CTCGAGGATATCAAGATCTGGCCTCGGCGCGATAGCGGGAACCTCTAGCTAGCCGACTCACTATAGGGATAATCGCCCTGAGCAAAGACC | -0.758 ± 0.131
CTCGAGGATATCAAGATCTGGCCTCGGCGTTTTAAGCGGAACCTCTAGCTAGCCGACTCACTATAGGGATAATCGCCCTGAGCAAAGACC | 0.144 ± 0.109
CTCGAGGATATCAAGATCTGGCCTCGGCTCAGTAAAAGGAACCTCTAGCTAGCCGACTCACTATAGGGATAATCGCCCTGAGCAAAGACC | 1.56 ± 0.0915
CTCGAGGATATCAAGATCTGGCCTCGGCCGGATAAAAGGAACCTCTAGCTAGCCGACTCACTATAGGGATAATCGCCCTGAGCAAAGACC | 0.58 ± 0.0859
CTCGAGGATATCAAGATCTGGCCTCGGCGGCCTAAAAGGAACCTCTAGCTAGCCGACTCACTATAGGGATAATCGCCCTGAGCAAAGACC | -0.691 ± 0.105
CTCGAGGATATCAAGATCTGGCCTCGGCCTTTTAGCAGGAACCTCTAGCTAGCCGACTCACTATAGGGATAATCGCCCTGAGCAAAGACC | 0.506 ± 0.084
CTCGAGGATATCAAGATCTGGCCTCGGCTCGATAAAAGGAACCTCTAGCTAGCCGACTCACTATAGGGATAATCGCCCTGAGCAAAGACC | 1.03 ± 0.106
CTCGAGGATATCAAGATCTGGCCTCGGCCTTTTATCAGGAACCTCTAGCTAGCCGACTCACTATAGGGATAATCGCCCTGAGCAAAGACC | 2.19 ± 0.0738
CTCGAGGATATCAAGATCTGGCCTCGGCGCGTGGCCGGGAACCTCTAGCTAGCCGACTCACTATAGGGATAATCGCCCTGAGCAAAGACC | -1.04 ± 0.14
CTCGAGGATATCAAGATCTGGCCTCGGCGGCTTAAAAGGAACCTCTAGCTAGCCGACTCACTATAGGGATAATCGCCCTGAGCAAAGACC | -0.00793 ± 0.0839
CTCGAGGATATCAAGATCTGGCCTCGGCCGCCCATCTGGAACCTCTAGCTAGCCGACTCACTATAGGGATAATCGCCCTGAGCAAAGACC | -0.946 ± 0.119
CTCGAGGATATCAAGATCTGGCCTCGGCCCTCTAAAAGGAACCTCTAGCTAGCCGACTCACTATAGGGATAATCGCCCTGAGCAAAGACC | 0.681 ± 0.104
CTCGAGGATATCAAGATCTGGCCTCGGCTTTTTAAAGGGAACCTCTAGCTAGCCGACTCACTATAGGGATAATCGCCCTGAGCAAAGACC | 2.54 ± 0.0796
CTCGAGGATATCAAGATCTGGCCTCGGCGGATTAAAAGGAACCTCTAGCTAGCCGACTCACTATAGGGATAATCGCCCTGAGCAAAGACC | 1.17 ± 0.076
CTCGAGGATATCAAGATCTGGCCTCGGCTTTTTATAAGGAACCTCTAGCTAGCCGACTCACTATAGGGATAATCGCCCTGAGCAAAGACC | 3.23 ± 0.0851
CTCGAGGATATCAAGATCTGGCCTCGGCTCCATAAAAGGAACCTCTAGCTAGCCGACTCACTATAGGGATAATCGCCCTGAGCAAAGACC | 2.64 ± 0.0916
CTCGAGGATATCAAGATCTGGCCTCGGCCATCTAAAAGGAACCTCTAGCTAGCCGACTCACTATAGGGATAATCGCCCTGAGCAAAGACC | -0.085 ± 0.105
CTCGAGGATATCAAGATCTGGCCTCGGCGGACTAAAAGGAACCTCTAGCTAGCCGACTCACTATAGGGATAATCGCCCTGAGCAAAGACC | -0.896 ± 0.106
CTCGAGGATATCAAGATCTGGCCTCGGCATAGTAAAAGGAACCTCTAGCTAGCCGACTCACTATAGGGATAATCGCCCTGAGCAAAGACC | 1.98 ± 0.0822
CTCGAGGATATCAAGATCTGGCCTCGGCCGCCCAAGCGGAACCTCTAGCTAGCCGACTCACTATAGGGATAATCGCCCTGAGCAAAGACC | -0.698 ± 0.123
